PubChem BioAssay (NCATS)
Unmarked numbers belong to inactive results. Results filed as inconclusive are left out. Activity calls are given as the source filed them. Unless noted, the call rests on the fitted dose curve; in most records, active means well fitted curve in the direction sought with a large enough effect; inconclusive means small, poorly fitted or top-dose-only effect, or another doubt; inactive means no such curve, though single readings can be large; an effect the other way counts as inactive or inconclusive.

How the values were obtained:
[1] = target: Lysosomal acid glucosylceramidase (Homo sapiens) (UniProt P04062); experiment: Glucocerebrosidase-p2 (AID 348; in the data active means potency below about 10 µM; further: potency means the concentration at half of the fitted maximal effect); conditions: purified GBA, blue fluorogenic substrate, 40 min
Chain of Lysosomal acid glucosylceramidase (Homo sapiens) (P04062 whole entry, looked up): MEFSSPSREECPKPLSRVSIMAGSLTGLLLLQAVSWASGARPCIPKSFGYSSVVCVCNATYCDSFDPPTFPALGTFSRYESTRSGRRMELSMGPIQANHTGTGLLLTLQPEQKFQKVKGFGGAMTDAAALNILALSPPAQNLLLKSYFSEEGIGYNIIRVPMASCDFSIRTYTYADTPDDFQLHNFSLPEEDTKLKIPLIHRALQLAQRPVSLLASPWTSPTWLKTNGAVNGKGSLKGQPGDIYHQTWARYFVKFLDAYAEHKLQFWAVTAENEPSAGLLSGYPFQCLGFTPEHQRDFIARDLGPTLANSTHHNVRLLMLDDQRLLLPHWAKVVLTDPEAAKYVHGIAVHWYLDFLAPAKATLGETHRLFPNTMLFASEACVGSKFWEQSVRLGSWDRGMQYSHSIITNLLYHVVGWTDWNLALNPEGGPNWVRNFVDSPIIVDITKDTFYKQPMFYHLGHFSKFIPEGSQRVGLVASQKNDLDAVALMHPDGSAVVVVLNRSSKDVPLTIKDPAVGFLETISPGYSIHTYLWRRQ
Outline: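 Compounds titrated from 0.6 nM upwards against 0.2 nM enzyme in pH 5.9 citric acid/KH2PO4, taurocholate, tween-20; blue fluorogenic substrate 80 uM, 40 min room temperature, stopped and read Ex 365/Em 440 for AC50.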

[2] = AP1 Signaling Pathway (AID 357; active means well fitted curve in either direction with a large enough effect, not every such curve was filed as active;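 further: ME-180 reporter cells stimulated with EGF at its EC50 level; on the % scale 0 is the no-effect control and ±100 the full control effect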); conditions: ME-180 AP-1-bla reporter, EGF-induced, beta-lactamase ratio, 5 h; at 7.69 µM (top of the series) unless noted
Outline: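 In this screen, ME-180 cells in Opti-MEM with 0.5% dialyzed FBS received EC50 EGF and compound titrations for 5 h. AP-1 reporter beta-lactamase was detected via CCF4 ratio, giving AC50 for positive and negative modulators.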

[3] = NFAT Signaling Pathway (AID 444; active means well fitted curve in either direction with a large enough effect, not every such curve was filed as active;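 further: carbachol stimulus at about its EC50 of 1 µM final; on the % scale 0 is the no-effect control and ±100 the full control effect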); conditions: Jurkat NFAT-bla M1, carbachol, beta-lactamase ratio, 5 h; at 7.69 µM (top of the series) unless noted
Outline: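 Jurkat cells with NFAT-driven β-lactamase reporter and co-expressed M1 receptor, stimulated with carbachol (final 1 uM, ~EC50), compound titration, 5 h at 37 °C. CCF4 loaded 1 h at RT; 460/530 nm ratio gave %activity and AC50.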

[4] = Stat Signaling Pathway (AID 446; active means well fitted curve in either direction with a large enough effect, not every such curve was filed as active;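 further: ME-180 cervical cancer cells given 40 pM IL-6 alongside compound; SIE-controlled beta-lactamase reporter measured as 460/530 nm FRET emission ratio; on the % scale 0 is the no-effect control and ±100 the full control effect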); conditions: ME-180 (cervical carcinoma) SIE beta-lactamase reporter, IL-6 stimulated, 5 h; series mostly up to 7.69 µM
Outline: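 IL-6/STAT signaling read in ME-180 cells via an SIE beta-lactamase reporter. Stimulus was 40 pM IL-6 (its AC50) for 5 hrs, so both activation and inhibition register.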

[5] = target: Glucocorticoid receptor (Homo sapiens) (UniProt P04150); experiment: GR-GFP Redistribution (AID 450;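 active means compounds whose dose series gives a full or clear partial fitted curve of increased nuclear translocation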; further: potency means the concentration at half of the fitted maximal effect); conditions: U2OS GR-GFP nuclear translocation, laser cytometry, 2 h
Chain of Glucocorticoid receptor (Homo sapiens) (P04150 whole entry, looked up, the tested form may be a part): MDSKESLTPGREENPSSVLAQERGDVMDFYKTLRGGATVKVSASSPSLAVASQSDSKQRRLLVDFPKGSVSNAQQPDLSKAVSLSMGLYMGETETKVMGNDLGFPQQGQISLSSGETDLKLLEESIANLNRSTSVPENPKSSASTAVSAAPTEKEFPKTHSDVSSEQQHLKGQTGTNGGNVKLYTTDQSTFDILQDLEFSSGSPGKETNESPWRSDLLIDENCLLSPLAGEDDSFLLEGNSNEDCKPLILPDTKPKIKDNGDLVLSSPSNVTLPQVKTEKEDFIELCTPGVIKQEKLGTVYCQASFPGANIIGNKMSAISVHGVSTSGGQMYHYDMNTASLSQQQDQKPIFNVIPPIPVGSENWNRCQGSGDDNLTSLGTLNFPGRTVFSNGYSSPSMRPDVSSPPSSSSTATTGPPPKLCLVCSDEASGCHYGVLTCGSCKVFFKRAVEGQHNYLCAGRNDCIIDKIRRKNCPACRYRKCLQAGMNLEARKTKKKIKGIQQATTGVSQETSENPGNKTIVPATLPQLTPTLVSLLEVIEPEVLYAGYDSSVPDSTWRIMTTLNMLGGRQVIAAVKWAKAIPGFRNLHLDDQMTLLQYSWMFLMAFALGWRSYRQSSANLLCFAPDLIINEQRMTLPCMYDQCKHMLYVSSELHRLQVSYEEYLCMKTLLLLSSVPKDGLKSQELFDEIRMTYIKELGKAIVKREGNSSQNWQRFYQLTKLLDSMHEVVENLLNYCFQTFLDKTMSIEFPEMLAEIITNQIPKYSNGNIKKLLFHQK

[6] = target: Glucocorticoid receptor (Homo sapiens) (UniProt P04150); experiment: GR-EFC Redistribution (AID 451; calls by dose curve; further: potency means the concentration at half of the fitted maximal effect); conditions: CHO-K1 GR-EFC translocation, beta-gal luminescence, 2 h
Outline: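 CHO-K1 cells expressing nuclear EA and GR-ED fragments of b-gal; compounds titrated up to 46 uM final, 2 h at 37 C. GR nuclear translocation read as complemented b-gal luminescence after 1 h RT detection.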

[7] = target: Mitogen-activated protein kinase 10 (Mus musculus) (UniProt Q61831); experiment: JNK3 AlphaScreen Assay (AID 530; active means well fitted curve in either direction with a large enough effect, not every such curve was filed as active;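 further: kinase came from lysate of stimulated human HepG2 cells; signal reports phosphorylation of biotinylated GST-cJun 1-79 at Ser73 with 10 µM ATP; on the % scale 0 is the no-effect control and ±100 the full control effect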); conditions: JNK3 lysate, c-Jun phosphorylation; series mostly up to 57.1 µM
Outline: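 qHTS format: compounds tested as titrations against IL-1beta/TNF-alpha-activated HepG2 lysate JNK3 with biotin-GST-cJun substrate and 10 uM ATP at room temperature. Loss of anti-phospho-cJun AlphaScreen signal indicates inhibition.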

[8] = target: 3',5'-cyclic-AMP phosphodiesterase 4B (Homo sapiens) (UniProt Q07343); experiment: qHTS Assay for Inhibitors of PDE-IV (AID 607; active means well fitted activation curve with a large enough effect in the main read-out, with a control signal flat, not every such curve was filed as active; further: % of control where 0% means no effect); conditions: HEK293 ACTOne CNG channel cells, membrane potential fluorescence; series mostly up to 22.9 µM
Chain of 3',5'-cyclic-AMP phosphodiesterase 4B (Homo sapiens) (Q07343 whole entry, looked up): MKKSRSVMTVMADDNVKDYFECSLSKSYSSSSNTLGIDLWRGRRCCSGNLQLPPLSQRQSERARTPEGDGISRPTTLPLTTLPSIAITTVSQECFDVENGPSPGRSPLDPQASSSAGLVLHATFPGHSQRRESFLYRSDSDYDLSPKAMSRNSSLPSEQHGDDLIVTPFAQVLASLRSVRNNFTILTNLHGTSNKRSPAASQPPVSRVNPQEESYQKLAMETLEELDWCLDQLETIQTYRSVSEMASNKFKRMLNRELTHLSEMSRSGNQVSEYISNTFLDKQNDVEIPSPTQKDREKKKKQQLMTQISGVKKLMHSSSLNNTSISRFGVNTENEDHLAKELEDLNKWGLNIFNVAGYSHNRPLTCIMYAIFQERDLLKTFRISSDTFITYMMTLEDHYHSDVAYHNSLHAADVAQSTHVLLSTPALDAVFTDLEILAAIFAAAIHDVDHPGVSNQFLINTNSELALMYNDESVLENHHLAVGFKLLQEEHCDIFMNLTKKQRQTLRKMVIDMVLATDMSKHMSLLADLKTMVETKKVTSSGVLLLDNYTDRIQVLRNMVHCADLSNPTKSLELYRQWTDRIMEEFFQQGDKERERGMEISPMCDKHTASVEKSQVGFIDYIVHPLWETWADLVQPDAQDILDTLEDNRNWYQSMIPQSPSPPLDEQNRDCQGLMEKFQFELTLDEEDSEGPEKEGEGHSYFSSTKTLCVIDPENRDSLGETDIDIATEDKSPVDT
Outline: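 Live HEK293 cells with a modified cyclic nucleotide-gated (CNG) channel report intracellular cAMP via membrane-potential dye fluorescence (ex 535/em 590 nm). Endogenous PDE-IV was targeted. Compounds were tested at up to 22.9 uM final; RO 20-1724 100 uM served as control.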

[9] = target: Cytochrome P450 2C9 (Homo sapiens) (UniProt P11712); experiment: qHTS Assay for Inhibitors and Substrates of Cytochrome P450 2C9 (AID 883); conditions: recombinant CYP2C9, luciferin-H luminescence, 60 min; series mostly up to 57.1 µM; further: potency means the concentration at half of the fitted maximal effect; nearly all actives have a fitted effect of over 60% in size
Outline: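 10nM CYP2C9 + 100uM Luciferin-H (=KM), 25mM KPO4; cpd 10 min 37C; NADPH regen, 60 min 37C; stop/detect with P450 Glo-Buffer 20 min; luminescence. Norm. to 57uM sulphaphenazole as full inhibition.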

[10] = target: Cytochrome P450 3A4 (Homo sapiens) (UniProt P08684); experiment: qHTS Assay for Inhibitors and Substrates of Cytochrome P450 3A4 (AID 884); conditions: recombinant CYP3A4, Luciferin-PPXE luminescence; series mostly up to 57.1 µM; further: potency means the concentration at half of the fitted maximal effect; nearly all actives have a fitted effect of over 50% in size
Chain of Cytochrome P450 3A4 (Homo sapiens) (P08684 whole entry, looked up): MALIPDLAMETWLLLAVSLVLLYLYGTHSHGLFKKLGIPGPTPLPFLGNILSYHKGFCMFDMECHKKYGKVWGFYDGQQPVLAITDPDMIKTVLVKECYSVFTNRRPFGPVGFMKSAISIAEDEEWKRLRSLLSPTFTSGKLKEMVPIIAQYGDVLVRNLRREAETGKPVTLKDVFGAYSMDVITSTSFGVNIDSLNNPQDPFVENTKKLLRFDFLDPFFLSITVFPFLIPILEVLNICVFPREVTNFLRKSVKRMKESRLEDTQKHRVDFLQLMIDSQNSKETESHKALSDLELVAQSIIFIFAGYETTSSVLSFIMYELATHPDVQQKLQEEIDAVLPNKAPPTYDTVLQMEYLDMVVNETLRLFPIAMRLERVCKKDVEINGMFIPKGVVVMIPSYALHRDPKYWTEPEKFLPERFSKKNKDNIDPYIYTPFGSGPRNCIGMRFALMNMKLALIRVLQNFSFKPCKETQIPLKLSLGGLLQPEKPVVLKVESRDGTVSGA
Outline: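 20 nM human CYP3A4 with 25 uM Luciferin-PPXE (at KM) in 200 mM KPO4, preincubated 10 min with compound; NADPH regeneration started a 60 min RT reaction. Luciferin detected by luminescence, normalized to 57 uM ketoconazole as full inhibition.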

[11] = target: Cytochrome P450 3A4 (Homo sapiens) (UniProt P08684); experiment: qHTS Assay for Activators of Cytochrome P450 3A4 (AID 885); conditions: recombinant CYP3A4, Luciferin-PPXE luminescence, 60 min; series mostly up to 57.1 µM; further: nearly all actives have a fitted effect of over 65% in size
Outline: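 Quantitative HTS format: compounds preincubated with 20nM human CYP3A4 and Luciferin-PPXE substrate at KM, reaction started by NADPH regeneration, stopped after 60 min, luciferase luminescence read 20 min later.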

[12] = target: Cytochrome P450 2D6 (Homo sapiens) (UniProt P10635); experiment: qHTS Assay for Inhibitors and Substrates of Cytochrome P450 2D6 (AID 891); conditions: recombinant CYP2D6, luciferin-ME EGE luminescence; series mostly up to 57.1 µM; further: potency means the concentration at half of the fitted maximal effect; nearly all actives have a fitted effect of over 60% in size
Outline: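 Human CYP2D6 (5 nM) with 30 uM Luciferin-ME EGE (at Km) in 100 mM KPO4, compound preincubated 10 min, then NADPH regeneration system for 60 min at room temperature. Luciferin read by luminescence; normalized to 1.43 uM quinidine.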

[13] = target: Cytochrome P450 2C19 (Homo sapiens) (UniProt P33261); experiment: qHTS Assay for Inhibitors and Substrates of Cytochrome P450 2C19 (AID 899); conditions: recombinant CYP2C19, luciferin-H EGE luminescence; series mostly up to 57.1 µM; further: potency means the concentration at half of the fitted maximal effect; nearly all actives have a fitted effect of over 60% in size
Chain of Cytochrome P450 2C19 (Homo sapiens) (P33261 whole entry, looked up): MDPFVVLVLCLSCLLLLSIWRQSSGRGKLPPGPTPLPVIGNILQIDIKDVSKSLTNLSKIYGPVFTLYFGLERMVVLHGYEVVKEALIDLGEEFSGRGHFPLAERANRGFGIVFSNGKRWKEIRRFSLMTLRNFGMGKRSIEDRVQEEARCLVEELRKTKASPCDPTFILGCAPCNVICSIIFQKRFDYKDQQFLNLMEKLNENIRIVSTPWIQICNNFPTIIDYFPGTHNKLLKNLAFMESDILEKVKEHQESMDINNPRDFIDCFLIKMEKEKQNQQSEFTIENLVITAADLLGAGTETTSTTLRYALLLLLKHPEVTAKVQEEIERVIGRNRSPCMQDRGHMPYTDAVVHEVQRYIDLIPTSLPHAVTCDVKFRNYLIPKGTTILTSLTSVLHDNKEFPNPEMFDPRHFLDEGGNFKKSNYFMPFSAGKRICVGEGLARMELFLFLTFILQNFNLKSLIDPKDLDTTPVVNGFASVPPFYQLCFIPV
Outline: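 Luminescent read-out of luciferin formed from Luciferin-H EGE (10uM, equal to KM). Enzyme 5nM in 50mM KPO4; compound added, 10 min at 37C, then NADPH regenerating system for 60 min at 37C. Full inhibition defined by 57uM ketoconazole.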

[14] = target: Dual specificity protein kinase CLK4 (Homo sapiens) (UniProt Q9HAZ1); experiment: qHTS Assay for Inhibitors of CDC-like Kinase 4 (Kinase-Glo Assay) (AID 1770); conditions: recombinant Clk4, Kinase-Glo ATP depletion luminescence; series mostly up to 66.7 µM; further: nearly all actives have a fitted effect of over 65% in size; further: potency means the concentration at half of the fitted maximal effect
Chain of Dual specificity protein kinase CLK4 (Homo sapiens) (Q9HAZ1 whole entry, looked up): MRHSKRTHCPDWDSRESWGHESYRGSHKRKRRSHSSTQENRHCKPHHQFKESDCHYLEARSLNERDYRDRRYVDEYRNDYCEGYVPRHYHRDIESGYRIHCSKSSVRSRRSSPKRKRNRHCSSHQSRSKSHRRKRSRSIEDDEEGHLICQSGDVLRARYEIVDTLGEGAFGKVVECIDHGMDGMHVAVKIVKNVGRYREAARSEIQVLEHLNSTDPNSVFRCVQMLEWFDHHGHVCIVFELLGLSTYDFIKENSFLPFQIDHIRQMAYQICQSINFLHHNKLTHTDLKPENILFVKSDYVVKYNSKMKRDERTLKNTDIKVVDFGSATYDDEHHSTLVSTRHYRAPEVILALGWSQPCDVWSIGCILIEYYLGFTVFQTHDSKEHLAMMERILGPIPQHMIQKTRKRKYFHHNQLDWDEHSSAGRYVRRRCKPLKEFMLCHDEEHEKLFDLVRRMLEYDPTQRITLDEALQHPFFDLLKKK
Outline: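 Clk4 25 nM, RS peptide 100 uM, ATP 1 uM, pH 7.5 Tris, 10 mM MgCl2, 2.5 mM DTT; 4.5 h RT; ATP depletion read by Kinase-Glo luminescence.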

[15] = target: Dual specificity protein kinase CLK4 (Homo sapiens) (UniProt Q9HAZ1); experiment: qHTS Assay for Inhibitors of CDC-like Kinase 4 (ADP-Glo Assay) (AID 1771); conditions: recombinant CLK4, ADP-Glo luminescence; series mostly up to 80 µM; further: nearly all actives have a fitted effect of over 70% in size; further: potency means the concentration at half of the fitted maximal effect
Outline: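 Kinase reaction: Clk4 at 25 nM, RS repeat peptide substrate at 100 uM, ATP at 1 uM, 1 hr, room temperature. Product ADP detected as luciferase signal via ADP-Glo.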

[16] = target: Ubiquitin carboxyl-terminal hydrolase 1 (Homo sapiens) (UniProt O94782); experiment: Inhibitors of USP1/UAF1: Pilot qHTS (AID 504865); conditions: purified USP1/UAF1, Ub-rhodamine cleavage fluorescence; series mostly up to 54.9 µM;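 further: rhodamine fluorescence freed from ubiquitin-rhodamine substrate followed over time; top concentration of the series differs between compounds; on the % scale 0 is the no-effect control and ±100 the full control effect; nearly all actives have a fitted effect of over 35% in size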
Chain of Ubiquitin carboxyl-terminal hydrolase 1 (Homo sapiens) (O94782 whole entry, looked up): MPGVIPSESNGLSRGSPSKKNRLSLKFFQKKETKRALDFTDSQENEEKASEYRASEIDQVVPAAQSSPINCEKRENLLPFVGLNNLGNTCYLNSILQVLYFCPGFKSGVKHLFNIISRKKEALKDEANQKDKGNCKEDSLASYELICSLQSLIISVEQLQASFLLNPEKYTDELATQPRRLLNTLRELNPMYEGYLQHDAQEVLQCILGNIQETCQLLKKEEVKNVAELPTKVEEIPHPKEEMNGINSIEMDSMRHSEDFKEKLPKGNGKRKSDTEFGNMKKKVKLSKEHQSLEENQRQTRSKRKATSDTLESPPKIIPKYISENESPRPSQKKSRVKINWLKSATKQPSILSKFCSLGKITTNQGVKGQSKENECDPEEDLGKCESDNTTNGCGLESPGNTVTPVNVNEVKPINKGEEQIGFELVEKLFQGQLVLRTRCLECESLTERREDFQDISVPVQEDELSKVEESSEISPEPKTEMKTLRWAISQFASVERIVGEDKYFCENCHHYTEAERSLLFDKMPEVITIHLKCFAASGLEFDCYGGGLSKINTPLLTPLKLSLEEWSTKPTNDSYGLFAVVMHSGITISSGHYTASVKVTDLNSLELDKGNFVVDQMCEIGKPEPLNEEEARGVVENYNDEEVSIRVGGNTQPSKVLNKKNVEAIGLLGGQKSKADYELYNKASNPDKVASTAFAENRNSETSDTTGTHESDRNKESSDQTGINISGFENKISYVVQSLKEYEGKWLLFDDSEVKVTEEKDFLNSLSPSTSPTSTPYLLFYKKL
Outline: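 Enzyme-free wells gave the negative control, while test wells held 1nM USP1/UAF1 preincubated with compound for 15 min at room temperature. Ub-Rho at 150nM final started the reaction, and fluorescence at 480/540 nm was recorded kinetically.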

[17] = target: Cytochrome P450 1A2 (Homo sapiens) (UniProt P05177); experiment: p450-cyp1a2 (AID 410; calls by dose curve; further: potency means the concentration at half of the fitted maximal effect); conditions: recombinant CYP1A2, luciferin-ME demethylation, luminescence; series mostly up to 57 µM
Chain of Cytochrome P450 1A2 (Homo sapiens) (P05177 whole entry, looked up): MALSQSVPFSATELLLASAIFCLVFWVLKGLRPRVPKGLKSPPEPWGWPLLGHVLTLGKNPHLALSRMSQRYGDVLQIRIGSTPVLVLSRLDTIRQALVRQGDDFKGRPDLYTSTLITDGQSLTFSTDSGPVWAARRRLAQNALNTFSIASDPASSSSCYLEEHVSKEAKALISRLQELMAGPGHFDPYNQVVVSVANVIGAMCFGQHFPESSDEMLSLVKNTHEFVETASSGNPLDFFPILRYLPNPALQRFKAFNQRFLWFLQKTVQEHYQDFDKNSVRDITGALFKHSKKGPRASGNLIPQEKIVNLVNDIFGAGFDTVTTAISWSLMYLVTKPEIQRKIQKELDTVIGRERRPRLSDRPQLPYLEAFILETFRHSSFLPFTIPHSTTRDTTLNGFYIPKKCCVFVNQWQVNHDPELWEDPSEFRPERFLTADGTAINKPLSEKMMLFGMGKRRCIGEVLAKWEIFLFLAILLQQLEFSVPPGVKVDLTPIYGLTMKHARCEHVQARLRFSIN
Outline: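 Inhibition was calculated relative to 57 uM furafylline (full inhibition). The reaction used human CYP1A2 at 20nM with Luciferin-ME at its Km, 100uM, driven by an NADPH-regenerating system for 60 min at room temperature.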

[18] = target: Dual specificity protein kinase CLK4 (Homo sapiens) (UniProt Q9HAZ1); experiment: qHTS Assay for Inhibitors of CDC-like Kinase 4 (ADP-FP Assay) (AID 1795); conditions: Transcreener ADP fluorescence polarization; series mostly up to 50 µM; further: nearly all actives have a fitted effect of over 60% in size; further: potency means the concentration at half of the fitted maximal effect
Outline: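 Kinase activity was followed as ADP output, converted from fluorescence polarization with a calibration curve. Reactions ran one hour at low ATP (1 uM) with RS peptide substrate.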

Compound	Potency [1] [µM]	activity change, negative = inhibition [2] [%]	activity change, negative = inhibition [3] [%]	outcome [4]	Potency [5] [µM]	Potency [6] [µM]	Potency [7]	Potency [8]	Potency [9]	Potency [10]	outcome [11]	Potency [12]	Potency [13]	Potency [14]	Potency [15]	Potency [16]	Potency [17]	Potency [18]
COc1ccc2[nH]cc(CCNc3ncncc3-c3ccccc3OC)c2c1	> 11.4	-16.8	-9.5	inactive	> 46	> 46	inactive	inactive	0.251 µM (active)	0.126 µM (active)	inactive	1.26 µM (active)	0.0794 µM (active)	8.91 µM (active)	25.1 µM (active)	inactive		
COc1ccccc1CNc1cc(-c2cccnc2)ncn1	> 11.4	-4.39	-5.01	inactive	> 46	> 46	inactive	inactive		0.631 µM (active)	inactive	5.01 µM (active)		25.1 µM (active)	31.6 µM (active)	inactive	1 µM (active)	
O=c1c(CCc2ccccc2)nc2cncnc2n1Cc1ccccc1	> 11.4		-4.57	inactive	> 46	> 46	inactive							inactive	inactive	inactive		inactive
COc1cccc(Nc2ncc3nc(-c4cccs4)c(=O)n(C[C@H]4CCCO4)c3n2)c1	> 11.4		-15.5		> 9.22	> 46	inactive	inactive						inactive	inactive			inactive
COc1ccccc1-c1ccc2ncnc(N3CCOCC3)c2c1	> 11.4		18.9	inactive	> 46		inactive			6.31 µM (active)	inactive		1.26 µM (active)	11.2 µM (active)	12.6 µM (active)	inactive		11.2 µM (active)
COc1cccc(-c2ccc3ncnc(Nc4ccccc4)c3c2)c1	> 11.4				> 46	> 46	inactive				inactive		0.501 µM (active)	2 µM (active)	2.82 µM (active)	inactive	1 µM (active)	0.282 µM (active)
Cc1cnc(CNc2ncnc3ccc(-c4ccc(N(C)C)cc4)cc23)cn1	> 11.4		5.72	inactive	> 46	> 46		inactive			inactive			8.91 µM (active)	11.2 µM (active)	inactive	1 µM (active)	inactive
